Data on 111 molecules can be found in PubChem BioAssay AID1117361 (Southern Research Institute, 2015).

Molecules are shown by their SMILES. About 900 (25%) of roughly 3,600 compounds were called active. The list is a sample of the results. Entries with a potency or affinity are not part of this list. Values without a mark were called inactive. How the calls were made is not given here.

This experiment concerns the target Protein Tat (Human immunodeficiency virus type 1 group M subtype B (isolate HXB2)) (UniProt P04608). As to the kind of experiment: HIV-1 Tat–TAR interaction blockers – biochemical, fluorescence polarization, FAM-labeled TAR RNA, counter-screen for Vif-APOBEC3G degradation inhibitor project, dose response (AID 1117361). To be noted: Tat-TAR RNA binding; series mostly up to 100 µM; inhibition: at the top concentration. A general note: Fluorescence polarisation rises when a labelled molecule tumbles more slowly, as on binding a larger partner.
With `Nc1nc(Sc2ccc([N+](=O)[O-])c3nonc23)c2[nH]cnc2n1`, the “inhibition” value was 18.4%.
Still for that read-out and setting: the same measure for `Nc1nc(SCc2nc3scc(-c4ccccc4)c3c(=O)[nH]2)n[nH]1`: 3.67%.
For `S=c1[nH]nc(Cn2nnc3ccccc32)n1-c1ccccc1`, the molecule was called inactive.
Consider `COc1ccccc1C(=O)Nc1ccc(-c2nnc(SCC(=O)O)n2C)cc1`, for which the “inhibition” value was 18.1%.
Take `Cc1cc(C(=O)NNC(=O)CCC2CCCCC2)c(C)o1`: the molecule was called inactive.
For the molecule `Cc1cc(/C=C2\SC(=S)NC2=O)c(C)n1C`, the “inhibition” value was 4.34%.
Still for that read-out and setting: as for `CCOC(=O)c1c(-c2cccs2)csc1NC(=O)CC(C)C`, the figure is 5.41%.
On the same count and under the same terms, the same measure for `Cc1c(C=O)c(C=O)c(C)n1Cc1ccccc1`: 11.6%.
Regarding `CC(=O)C1CCN(Cc2ccccc2)CC1`, the “inhibition” value was 13%.
Consider `O=C(O)c1ccc(N2C(=O)c3cccnc3C2=O)cc1`, for which the result was inactive.
As for `Cc1ccc(-n2nc(C(=O)O)c3ccccc3c2=O)cc1C`, the “inhibition” value was 0.68%.
Same read-out and setting: the same measure for `Cc1cc(/C=N/n2cnnc2)c(C)n1-c1cccc(Cl)c1`: 14.9%.
The same measure, in the same setting: the same measure for `Cc1ccc(C(=O)N2CCN(c3ccccc3)CC2)cc1C`: 10.9%.
With `O=C(OC(C(=O)NCc1cccs1)c1ccccc1Cl)c1ccco1` (stereo unspecified), the result was inactive.
With `O=S(=O)(c1cccc2ccccc12)n1nnc2ccccc21`, the “inhibition” value was 2.7%.
Same read-out and setting: the same measure for `O=C(OCn1cncn1)c1ccc(Cl)cc1Cl`: 0.68%.
The same measure, in the same setting: as for `CC(C)(C)OC(=O)N1CCC[C@H]1c1nnc(SC/C=C/c2ccccc2)o1`, the figure is 9.46%.
Same read-out and setting: the same measure for `Clc1ccc(C2=Nn3c(nnc3-c3cc(-c4ccccc4)n[nH]3)SC2)cc1`: 8.78%.
For `O=C(O)c1ccc2c(c1)N(Cc1cccc(F)c1)C(=O)CS2`, the molecule was classed as inactive.
`Cc1cc(NS(=O)(=O)c2cc(Cl)sc2Cl)no1`: the “inhibition” value was 4.34%.
Turning to `O=C(O)c1cc(-c2ccccc2)on1`, the molecule was called inactive.
In the case of `COc1ccc(C(=O)N2CCCC(C(=O)N3CCCCCC3)C2)cc1` (stereo unspecified), the “inhibition” value was 4.05%.
Turning to `Cc1ccc(S(=O)(=O)N(C)CC(O)Cn2c3ccccc3c3ccccc32)cc1` (stereo unspecified), the “inhibition” value is 6.08%.
On the same count and under the same terms, the same measure for `COc1cc(/C=C2/C(=O)N(c3ccc(Br)cc3)N=C2C)cc(OC)c1OC`: 5.68%.
As for `CC(=O)Nc1ccc(OCC(=O)N2CCc3ccccc3C2)cc1`, the call was inactive.
Take `CCn1ncc(/C=C/C(=O)NCc2cn(C)nc2C)c1C`: the “inhibition” value is 4.05%.
`Cn1c(=O)cc(SCC(=O)NCCCN2CCOCC2)c2ccccc21`: the outcome was inactive.
As for `O=C(c1ccccc1)N1CCN(c2ccc(Cl)cc2)CC1`, the “inhibition” value was 12.8%.
As to `Cc1ccc(-c2nc(-c3ccccc3)no2)cc1`, the molecule was classed as inactive.
Consider `Cc1cccc(C)c1NC(=O)Cn1c(=O)n(CCCC(=O)NCc2ccco2)c(=O)c2sccc21`, for which the “inhibition” value is 1.36%.
On the same count and under the same terms, as for `NS(=O)(=O)c1ccc(N=Nc2ccc(=O)[nH]c2O)cc1`, the figure is 5.01%; as for `COc1cc(NC(=O)CSCC(=O)N(C)C2CCCCC2)cc(OC)c1`, 1.65%; as for `Cc1ccccc1OCC(=O)OCC(=O)c1ccc(OC(=O)c2ccccc2)cc1`, 3.67%.
On the same count and under the same terms, the same measure for `c1coc(CNc2nc(-c3cccs3)cs2)c1`: 20.6%; for `Cc1ccc(Nc2nc(C(=O)NCc3ccco3)cs2)cc1`: 12.8%.
For the molecule `COCCOC(=O)CC1=NC(=O)CS1`, the outcome was inactive.
Turning to `Cc1cc(C)c(Cc2c(C)nc3c(C(=O)NCc4ccco4)cnn3c2C)c(C)c1`, the “inhibition” value was 2.73%.
For `Cc1cc(C(F)F)n2ncc(C(=O)NCc3ccccc3C(F)(F)F)c2n1`, the call was inactive.
As for `COc1cc(OC)cc(C(=O)NC(=S)N2CCN(c3ccc(C(F)(F)F)cc3[N+](=O)[O-])CC2)c1`, the “inhibition” value was 2.7%.
Same read-out and setting: as for `CSCCC(NC(N)=O)C(=O)NCc1ccc(Cl)cc1` (stereo unspecified), the figure is 2.7%; as for `COc1ccc(N2C(=O)CC(Sc3nc(C)c4c(n3)CCCC4)C2=O)cc1` (stereo unspecified), 6.08%.
For the molecule `CC(C)(C)c1ccc(S(=O)(=O)N2CCCCC2)cc1`, the “inhibition” value is 17.3%.
In the case of `O=S(=O)(c1ccc(S(=O)(=O)N2CCCC2)cc1)N1CCCCCC1`, the molecule was classed as inactive.
`CC1=C(C(=O)OCCOc2ccccc2)C(c2ccc(C)o2)C2=C(CC(C)(C)CC2=O)N1` (stereo unspecified): the “inhibition” value is 2.05%.
`CCN(CC)S(=O)(=O)N1CCC(C(=O)NCC2COc3ccccc3O2)CC1` (stereo unspecified): the outcome was inactive.
Still for that read-out and setting: as for `N/C(=N\OC(=O)COc1ccc([N+](=O)[O-])cc1)c1cccnc1`, the entry is “inactive”; as for `O=C(NCc1cccc(F)c1)C1CCN(S(=O)(=O)Cc2ccccc2)CC1`, “inactive”; as for `O=C(CSc1nnc(Cc2ccc(Cl)cc2)o1)Nc1ccccc1`, “inactive”.
Same read-out and setting: as for `CC1CCCC(NC(=O)Cn2cc3c(n2)CCCCC3)C1C` (stereo unspecified), the entry is “inactive”.
On to `COCCn1cc(C(=O)NCc2cccs2)c2c3ccccc3n(C)c2c1=O`, for which the “inhibition” value is 12.8%.
Still for that read-out and setting: the same measure for `Cc1ccc2c(c1)N=C(c1ccc(Cl)cc1)CO2`: 11.6%; for `COc1ccc(NC(=O)Nc2cccs2)cc1OC`: 10.9%; for `CCOC(=O)C1CCCN(c2c(NCCN(CC)c3ccccc3)c(=O)c2=O)C1` (stereo unspecified): 1.35%.
For the molecule `CCOC(=O)C1CCCN(C(=O)c2ccc3c(c2)OCO3)C1` (stereo unspecified), the outcome was inactive.
Regarding `COc1cc(C(=O)Oc2cccc(Nc3ncnc4ccccc34)c2)cc(OC)c1OC`, the “inhibition” value is 3.41%.
The same measure, in the same setting: the same measure for `COc1ccc2c(c1)C1CC(C)(NC(=O)C1C(=O)c1ccccc1)O2` (stereo unspecified): 2.03%.
As for `COc1cc(/C=N/N=C2/NC(=O)C(c3ccccc3)S2)ccc1O` (stereo unspecified), the result was inactive.
For `COc1ccc(/C=N/N=C2/NC(=O)C(c3ccccc3)S2)c(OC)c1` (stereo unspecified), the “inhibition” value was 5.41%.
Still for that read-out and setting: the same measure for `Cc1[nH]c2ccccc2c1C(=O)CN1C(=O)NC(C)(c2ccc(Cl)cc2Cl)C1=O` (stereo unspecified): 3.41%.
As to `CCN(CC(=O)NCc1cccs1)C(=O)c1ccc([N+](=O)[O-])o1`, the molecule was classed as inactive.
Regarding `Cc1cc(C)n2nc(C(=O)OCC(=O)N(C)CC(=O)Nc3ccc(F)cc3)nc2n1`, the “inhibition” value is 10.7%.
The same measure, in the same setting: the same measure for `COc1ccc(OC)c(NC(=O)COC(=O)c2ccc(OC)c(S(=O)(=O)N3CCOCC3)c2)c1`: 0.82%; for `COc1cccc(NC(=O)CN(C)C(=O)CCCc2nc3ccccc3s2)c1`: 1%.
On to `COc1ccc(-c2cc(C(=O)N(C)CC(=O)Nc3ccccc3Br)c3ccccc3n2)cc1OC`, for which the molecule was called inactive.
Take `CN(CC(=O)Nc1cccc(F)c1)C(=O)c1cc(-c2ccco2)nc2ccccc12`: the “inhibition” value is 16.4%.
As for `COc1ccc(C(=O)Nc2cccnc2)cc1S(=O)(=O)N1CCOCC1`, the “inhibition” value is 6.76%.
Take `CC(=NC1CCCC1)c1c(C)[nH]n(-c2nc3ccccc3s2)c1=O`: the molecule was called inactive.
For the molecule `c1ccc(-c2cc(-c3nnc4n3N=C(c3ccc5ccccc5c3)CS4)[nH]n2)cc1`, the “inhibition” value was 2.03%.
As for `O=[N+]([O-])c1cccc(/C(=N/N=C/c2ccccc2Br)C23CN4CN(CN(C4)C2)C3)c1`, the outcome is “inactive [at 50 µM]”.
In the case of `COC(=O)c1c(NC(=O)COC(=O)c2ccc(NC(=O)CC#N)cc2)sc2c1CCCCC2`, the “inhibition” value was 4.95%.
On to `O=C(CSc1nc2cc([N+](=O)[O-])ccc2n1-c1ccccc1)NCc1ccc2c(c1)OCO2`, for which the result was inactive.
The same measure, in the same setting: as for `CCCc1ccc(-c2csc(NC(=O)Cc3cccs3)n2)cc1`, the entry is “inactive”.
In the case of `COC(=O)C1=C(N)Oc2cc(C)n(Cc3cccnc3)c(=O)c2C1c1cccc(OC)c1OC` (stereo unspecified), the “inhibition” value is 5.41%.
The same measure, in the same setting: the same measure for `O=C(OCN1C(=O)c2ccccc2C1=O)C1CCCCC1`: 8.87%; for `COc1cc(-c2n[nH]c(=O)o2)cc(OC)c1OC`: 2.73%; for `COC(=O)/C(=C\Nc1ccccc1)NC(=O)c1ccc(Cl)cc1Cl`: 0.68%.
The same measure, in the same setting: as for `CCOc1ccc2nc(NC(=O)CN3CCN(c4ccccn4)CC3)sc2c1`, the figure is 4.77%.
The same measure, in the same setting: as for `CC1=C(C(=O)OC2CCCCC2)C(c2ccc(C)o2)C2=C(CCCC2=O)N1` (stereo unspecified), the figure is 0.68%.
Turning to `CCOc1ccc(N(C(C)C(=O)NC2CCCCCC2)S(C)(=O)=O)cc1` (stereo unspecified), the “inhibition” value was 2.73%.
For `CC(NC(=O)/C(C#N)=C/c1cn[nH]c1-c1ccccc1)c1ccccc1` (stereo unspecified), the molecule was called inactive.
Same read-out and setting: the same measure for `CCCC[C@@H]1CNC(=S)N1CCc1cccc2ccccc12`: “inactive”.
Consider `Cc1nn(Cc2ccc(F)cc2)c(C)c1NC(=O)c1noc2c1CCc1ccccc1-2`, for which the “inhibition” value is 0.68%.
On the same count and under the same terms, as for `N=c1ccn(Cc2ccc(Cl)cc2)cc1`, the figure is 4.73%; as for `C=CCc1c(C)nc(C)nc1N/N=C/c1ccc(F)cc1`, 1.36%; as for `COCCNC(=S)c1ccc(OC)cc1`, 6.08%.
With `CCN(CC)S(=O)(=O)c1ccc(C(=O)NCc2n[nH]c(=S)n2-c2ccccc2OC)cc1`, the call was inactive.
As to `Cc1ccc(N=Cc2nc(-c3ccco3)oc2O)cc1`, the “inhibition” value is 10.1%.
For `Clc1ccc2nc3ccccn3c2c1`, the molecule was called inactive.
With `O=C(NC1CCCCC1)n1c(=O)oc2cc(S(=O)(=O)N3CCCCC3)ccc21`, the “inhibition” value is 3.38%.
For the molecule `CC(C)Cn1c(N)c(C(=O)NCc2cccs2)c2nc3ccccc3nc21`, the call was inactive.
For `COC(=O)c1ccc(-n2nnnc2SCC(=O)Nc2cc(OC)ccc2OC)cc1`, the “inhibition” value was 9.55%.
Same read-out and setting: the same measure for `CCOC(=O)N1CCC(N2Cc3cccc(C(=O)Nc4cc(F)ccc4F)c3C2=O)CC1`: 4.73%.
Consider `CC1(C)CC(=O)C=C(Nc2ccccc2NC(=O)c2cnccn2)C1`, for which the “inhibition” value was 19.6%.
Regarding `CCC(C)NS(=O)(=O)c1ccc(NS(=O)(=O)c2ccc(F)cc2)cc1` (stereo unspecified), the call was inactive.
Same read-out and setting: as for `O=C(CCc1c[nH]c2ccccc12)N1CCN(c2ccc(O)cc2)CC1`, the entry is “inactive”.
Take `CC(C)CN1C(=O)c2ccc(C(=O)Nc3ccc(O)cc3C(=O)O)cc2C1=O`: the outcome was inactive.
Same read-out and setting: as for `COC(=O)c1c(NC(=O)CC2NCCNC2=O)sc2c1CCCC2` (stereo unspecified), the entry is “inactive”; as for `Cc1nn(CC(=O)Nc2ccccn2)c(C)c1Br`, “inactive”.
As for `CCOCCCNC(=O)C1CCN(S(=O)(=O)CC)CC1`, the “inhibition” value is 3.67%.
The same measure, in the same setting: the same measure for `CCOC(=O)C(C)N1C(=O)S/C(=C\c2ccc(-c3ccccc3C(=O)O)o2)C1=O` (stereo unspecified): 28.4%.
On the same count and under the same terms, the same measure for `COc1cc(C(=O)Nc2cccc(-c3nc4ncccc4o3)c2C)cc(OC)c1OC`: 4.73%.
Take `CCC1(C(N)=O)CC2C=CC1C2` (stereo unspecified): the molecule was classed as inactive.
Regarding `CCOC(=O)C(C)Sc1nnc2n1C(C)(C)Cc1ccccc1-2` (stereo unspecified), the “inhibition” value was 0.68%.
Regarding `O=S1(=O)CCC(N2CCOCC2)C1` (stereo unspecified), the “inhibition” value is 2.7%.
For `CCOC(=O)/C=C1\SC(C)C(=O)N1CC(=O)N(CCC#N)c1ccccc1` (stereo unspecified), the call was inactive.
Consider `COc1ccc(C2=NO[C@@H]3C(=O)N(c4ccc(C)cc4C)C(=O)[C@H]23)cc1OC`, for which the “inhibition” value was 12.3%.
The same measure, in the same setting: as for `COc1ccc(OC)c(-n2cnnn2)c1`, the figure is 7.43%; as for `CC(C)(C)NC(=O)C1N(c2cccnc2)C(=O)C2C(C(=O)Nc3ccccc3F)C3(C)C=CC21O3` (stereo unspecified), 16.2%.
Consider `COc1ccc(OC)c(NC(=O)CSc2nnc(C)n2Cc2ccccc2)c1`, for which the result was inactive.
With `O=C(NCCN1CCOCC1)c1cc(-c2ccc(Br)cc2)on1`, the “inhibition” value is 0.68%.
For `Cc1cc(SCC(=O)NCCCN2CCCC2=O)nc2ccccc12`, the result was inactive.

Broadly, the inhibition is the share of the control response that was lost under treatment.
